These results are taken from ChEMBL document CHEMBL4513146, “CO-ADD screening of Karazin Kharkiv National University (Ukraine) compounds”.

For test [1], the system named is Klebsiella pneumoniae. As to conditions: Concentration 32 ug.mL-1;; ASSAY_TEST Inhibition of Bacterial Growth; detection method Absorption (OD600); MEDIA CAMHB; plate type 384well; NBS; CORNING #3640; time 18 hr.
Test [2] deals with Candida albicans. As to conditions: Concentration 32 ug.mL-1; ASSAY_TEST Inhibition of Fungal Growth; detection method Absorption (OD530).
Test [3] has as its system Cryptococcus neoformans. To be noted: Concentration 32 ug.mL-1; ASSAY_TEST Inhibition of Fungal Growth; detection method Resazurin; Absorption (OD600-OD570); plate type 384well; NBS; CORNING #3640. A general note: Alamar Blue is a resazurin reagent that responds to reducing activity.

Entries with a potency or affinity are not part of this list.

Broadly, the Inhibition is the change of the read-out against control, counted positive when it falls. `CCOc1ccc(-c2nc(CSc3nc4ccccc4n4c(C)nnc34)c(C)o2)cc1`: the values for the Inhibition in test [1], in test [2] and in test [3] were 11.43%, 1.94% and -16.17%, respectively.

Consider `COc1ccc(Cl)cc1NC(=O)Cn1nc2c3cc(-c4ccc(C)cc4)nn3ccn2c1=O`, for which the Inhibition in test [1] was 5.55%; in test [2], 14.91%; in test [3], -9.24%.

On to `O=C(Cn1nc2ccc(Sc3cccc(F)c3)nn2c1=O)Nc1ccc2c(c1)OCCO2`, for which the Inhibition in test [1] is given as 12.38%; in test [2] it was -0.05%; in test [3], -8.22%.

For the compound `COc1ccccc1-n1ccn2c(SCc3cc(C)ccc3C)nnc2c1=O`, the values for the Inhibition in test [1], in test [2] and in test [3] were 16.48%, 0.1% and -7.82%, respectively.

On to `COc1ccc(-c2cc3c4nn(CC(=O)Nc5ccc(C)cc5)c(=O)n4ccn3n2)cc1`, for which the Inhibition in test [1] is on record as 7.98%; in test [2], 8.11%; in test [3], -26.93%.

As for `COc1ccc(NC(=O)Cn2nc3c4cc(-c5ccc(OC)cc5)nn4ccn3c2=O)cc1`, the Inhibition in test [1] was 12.45%; in test [2] it was 2.73%; in test [3], -13.09%.

Regarding `O=c1c2sccc2n2c(=O)n(Cc3ccccc3Cl)nc2n1Cc1cccs1`, the Inhibition in test [1] was -3.57%; in test [2] it was 32.61%; in test [3] it was -5.81%.

As for `COc1cc(NC(=O)CSc2nnc3c(=O)n(-c4ccccc4)ccn23)cc(OC)c1`, the Inhibition is 17.43% in test [1], 0.46% in test [2] and -23.26% in test [3].

On to `Cc1ccc(-c2ccc3nn(Cc4nc(-c5ccc(OC(F)(F)F)cc5)no4)c(=O)n3n2)cc1`, for which the Inhibition is -0.72% in test [1], 49.09% in test [2] and -8.92% in test [3].

Consider `Cc1nnc2ccc(S(=O)(=O)N(Cc3ccccc3Cl)c3ccc(F)cc3)cn12`, for which the Inhibition in test [1] is listed as 0.63%; in test [2], 5.22%; in test [3], -2.96%.

`O=C(Cn1nc2ccc(Sc3cccc(F)c3)nn2c1=O)Nc1cccc(C(F)(F)F)c1`: the results for the Inhibition in test [1], in test [2] and in test [3] were 3.15%, 0.5% and -9.77%, respectively.

As to `Cc1ccc(-c2cc3c4nnc(SCC(=O)Nc5ccccc5Br)n4ccn3n2)cc1`, the Inhibition is reported as 5.31% in test [1], 5.08% in test [2] and -35.04% in test [3].

As to `O=C(Cn1nc2c(Oc3ccccc3)nccn2c1=O)Nc1ccc2c(c1)OCCO2`, the Inhibition in test [1] is reported as 6.43%; in test [2], 0.75%; in test [3], -7.17%.

Take `CC(C)(C)Sc1ccc2nn(CC(=O)Nc3ccccc3C(F)(F)F)c(=O)n2n1`: the values for the Inhibition in test [1], in test [2] and in test [3] were 13.7%, 0.56% and -20.81%, respectively.

Take `CCOc1ccc(-n2ccn3c(SCC(=O)NCc4ccc(Cl)cc4)nnc3c2=O)cc1`: the Inhibition is on record as 11.7% in test [1], 0.49% in test [2] and -7.68% in test [3].

For the compound `CCCCOc1ccc(-c2cc3c4nnc(SCC(=O)Nc5cc(C)ccc5C)n4ccn3n2)cc1`, the Inhibition in test [1] was -2.43%; in test [2] it was 5.83%; in test [3], -10.24%.

Consider `CCc1nnc2c(SCC(=O)Nc3cccc(Br)c3)nc3ccccc3n12`, for which the Inhibition is recorded as 4.36% in test [1], 4.07% in test [2] and -27.47% in test [3].

On to `CCCCn1c(=O)c2sccc2n2c(=O)n(CC(=O)c3cccc(OC)c3)nc12`, for which the Inhibition in test [1] is given as 13.89%; in test [2] it was 1.56%; in test [3] it was -15.97%.

With `CCOc1ccc(-n2ccn3c(SCC(=O)Nc4ccc(C)cc4Cl)nnc3c2=O)cc1`, the Inhibition in test [1] was 9.51%; in test [2], 5.12%; in test [3] it was -6.58%.

Turning to `Cc1ccc(-c2cc3c4nn(CC(=O)NCc5ccc(Cl)cc5)c(=O)n4ccn3n2)cc1C`, the Inhibition in test [1] is listed as 7.6%; in test [2], 2%; in test [3], -10.6%.

With `Cc1ccc(Oc2nccn3c(=O)n(CC(=O)Nc4ccccc4F)nc23)cc1`, the Inhibition in test [1] is listed as 2.86%; in test [2] it was 5.88%; in test [3] it was -5.76%.

With `COC(=O)c1sccc1NC(=O)Cn1nc2c(Oc3ccccc3)nc3ccccc3n2c1=O`, the Inhibition was 10.72% in test [1], 1.3% in test [2] and -16.14% in test [3].

As to `COc1ccccc1N1CCN(C(=O)CSc2nnc3c(=O)n(-c4ccccc4)ccn23)CC1`, the Inhibition in test [1] is on record as 9.27%; in test [2], 1.3%; in test [3], -12.92%.

In the case of `COc1ccc(-c2cc3c4nn(CC(=O)Nc5ccc(OC)cc5OC)c(=O)n4ccn3n2)cc1`, the Inhibition is 12.55% in test [1], 0.69% in test [2] and -8.54% in test [3].

In the case of `O=C(CSc1nnc2c(=O)n(-c3ccc(F)cc3)ccn12)c1ccccc1Cl`, the Inhibition in test [1] was 14.55%; in test [2] it was 8.47%; in test [3], -13.46%.

As to `Cc1cc(C)cc(NC(=O)Cn2nc3c(Sc4cccc(C)c4)nc4ccccc4n3c2=O)c1`, the Inhibition in test [1] is recorded as 5.29%; in test [2], 1.16%; in test [3], -15.02%.

For `Cc1ccc(CNC(=O)Cn2nc3c(N4CCN(c5ccccc5C)CC4)nccn3c2=O)cc1`, the Inhibition is 0.81% in test [1], 26.17% in test [2] and -8.71% in test [3].

Turning to `COc1ccccc1-n1ccn2c(SCC(=O)Nc3ccc(F)cc3F)nnc2c1=O`, the figures for the Inhibition in test [1], in test [2] and in test [3] were 8.27%, 0.36% and -9.49%, respectively.

Turning to `CC(C)c1nnc2c(=O)n(CC(=O)Nc3ccccc3)c3ccccc3n12`, the Inhibition in test [1] is given as 14.31%; in test [2], 3.67%; in test [3] it was -25.44%.

On to `CCCc1nnc2c(=O)n(CC(=O)Nc3ccc(C(C)=O)cc3)c3ccccc3n12`, for which the Inhibition is 3.81% in test [1], -1.78% in test [2] and -9.17% in test [3].

`CCOc1ccc(NC(=O)Cn2nc3c(Oc4cccc(OC)c4)nccn3c2=O)cc1`: the Inhibition in test [1] is 14.7%; in test [2], 3.56%; in test [3], -8.08%.

For the compound `CCc1cccc(NC(=O)Cn2c(=O)c3nnc(C(C)C)n3c3ccccc32)c1`, the Inhibition in test [1] is 9.33%; in test [2], 1.02%; in test [3] it was -21.01%.

On to `O=c1c2nn(Cc3ccc([N+](=O)[O-])cc3)c(=O)n2ccn1-c1ccccc1`, for which the Inhibition in test [1] is listed as 13.17%; in test [2] it was 3.56%; in test [3], -7.73%.

Consider `Cc1ccc(NC(=O)Cn2c(=O)c3nnc(C)n3c3ccccc32)cc1C`, for which the Inhibition was 6.79% in test [1], 0.69% in test [2] and -4.45% in test [3].

Take `Cc1nnc2ccc(S(=O)(=O)N(Cc3ccc(Cl)cc3)c3cccc(F)c3)cn12`: the Inhibition in test [1] is reported as 9.13%; in test [2], 3.61%; in test [3], -11.42%.

`COC(=O)c1ccc(NC(=O)Cn2nc3ccc(S(=O)(=O)c4ccccc4)nn3c2=O)cc1`: the values for the Inhibition in test [1], in test [2] and in test [3] were 3.88%, 1.43% and -5.62%, respectively.

As for `COc1ccc(-c2cc3c4nn(CC(=O)Nc5cc(C)cc(C)c5)c(=O)n4ccn3n2)cc1`, the Inhibition is on record as 9.4% in test [1], 2.5% in test [2] and -4.71% in test [3].

In the case of `CCOc1ccccc1CNC(=O)CCc1nnc2ccc(-c3ccccc3)nn12`, the figures for the Inhibition in test [1], in test [2] and in test [3] were 9.31%, 0.83% and -22.57%, respectively.

As to `CCc1nnc2c(=O)n(CC(=O)Nc3ccc(Br)cc3F)c3ccccc3n12`, the figures for the Inhibition in test [1], in test [2] and in test [3] were 8.6%, 6.85% and -13.86%, respectively.

Turning to `COc1cccc(Sc2nc3ccccc3n3c(=O)n(CC(=O)N4CCCc5ccccc54)nc23)c1`, the Inhibition in test [1] is recorded as 2.78%; in test [2] it was 0.71%; in test [3] it was -20.75%.

For the compound `CC(C)Cn1c(=O)c2sccc2n2c(=O)n(CC(N)=O)nc12`, the Inhibition was -1.97% in test [1], -1.59% in test [2] and -19.03% in test [3].

For `NC(=O)C1CCN(C(=O)CCc2nnc3c(N4CCCCC4)nc4ccccc4n23)CC1`, the Inhibition is given as 15.2% in test [1], 1.8% in test [2] and -5.85% in test [3].

Take `COc1cccc(Sc2nc3ccccc3n3c(=O)n(CC(=O)Nc4cccc(C#N)c4)nc23)c1`: the figures for the Inhibition in test [1], in test [2] and in test [3] were 5.87%, 14.41% and -21.13%, respectively.

On to `CC(C)Cn1c(=O)c2sccc2n2c(=O)n(Cc3ccc(Cl)cc3)nc12`, for which the Inhibition in test [1] is on record as 2.18%; in test [2], -1.9%; in test [3] it was -15.45%.
